Assay [1] concerns the target T1, Ephrin type-A receptor 3 (Homo sapiens) (UniProt P29320).
T1 sequence (whole entry): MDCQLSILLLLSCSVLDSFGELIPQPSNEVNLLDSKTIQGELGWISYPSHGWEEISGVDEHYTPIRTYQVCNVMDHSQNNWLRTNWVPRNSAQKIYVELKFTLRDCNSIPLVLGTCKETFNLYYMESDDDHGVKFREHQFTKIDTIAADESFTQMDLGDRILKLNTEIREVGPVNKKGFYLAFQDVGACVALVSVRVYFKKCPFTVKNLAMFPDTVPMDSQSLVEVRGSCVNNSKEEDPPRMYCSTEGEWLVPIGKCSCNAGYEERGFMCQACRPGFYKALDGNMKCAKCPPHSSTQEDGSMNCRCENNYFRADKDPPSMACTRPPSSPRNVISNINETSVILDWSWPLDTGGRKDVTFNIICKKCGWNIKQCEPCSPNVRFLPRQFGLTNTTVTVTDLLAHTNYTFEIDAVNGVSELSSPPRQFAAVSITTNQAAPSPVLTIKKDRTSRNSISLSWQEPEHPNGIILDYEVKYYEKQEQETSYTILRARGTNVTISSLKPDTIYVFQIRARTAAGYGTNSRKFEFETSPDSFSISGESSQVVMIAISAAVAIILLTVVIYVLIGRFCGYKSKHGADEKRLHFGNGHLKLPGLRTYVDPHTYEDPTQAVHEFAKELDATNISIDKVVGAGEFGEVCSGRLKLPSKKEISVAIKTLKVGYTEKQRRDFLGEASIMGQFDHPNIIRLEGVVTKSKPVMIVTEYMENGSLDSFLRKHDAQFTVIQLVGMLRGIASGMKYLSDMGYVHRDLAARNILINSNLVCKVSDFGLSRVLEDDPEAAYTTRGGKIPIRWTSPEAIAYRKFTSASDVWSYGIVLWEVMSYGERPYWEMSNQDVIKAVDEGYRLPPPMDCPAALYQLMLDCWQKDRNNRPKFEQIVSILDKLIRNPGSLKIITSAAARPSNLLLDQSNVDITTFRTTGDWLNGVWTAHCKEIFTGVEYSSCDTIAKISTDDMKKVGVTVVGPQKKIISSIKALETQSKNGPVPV
The note with it: at 10 µM.

For assay [2], the target named is Ephrin type-A receptor 4 (Homo sapiens) (UniProt P54764). The note with it: at 1 µM.
Assay [3] addresses Ephrin type-A receptor 5 (Homo sapiens) (UniProt P54756). The note with it: at 1 µM.
For assay [4] the target is unchanged. Particulars: at 10 µM.
For assay [5], the target named is Ephrin type-A receptor 7 (Homo sapiens) (UniProt Q15375). Particulars: at 1 µM.
The target is the same in assay [6]. Particulars: at 10 µM.
Assay [7] concerns the target T2, Ephrin type-A receptor 8 (Homo sapiens) (UniProt P29322).
T2 sequence (whole entry): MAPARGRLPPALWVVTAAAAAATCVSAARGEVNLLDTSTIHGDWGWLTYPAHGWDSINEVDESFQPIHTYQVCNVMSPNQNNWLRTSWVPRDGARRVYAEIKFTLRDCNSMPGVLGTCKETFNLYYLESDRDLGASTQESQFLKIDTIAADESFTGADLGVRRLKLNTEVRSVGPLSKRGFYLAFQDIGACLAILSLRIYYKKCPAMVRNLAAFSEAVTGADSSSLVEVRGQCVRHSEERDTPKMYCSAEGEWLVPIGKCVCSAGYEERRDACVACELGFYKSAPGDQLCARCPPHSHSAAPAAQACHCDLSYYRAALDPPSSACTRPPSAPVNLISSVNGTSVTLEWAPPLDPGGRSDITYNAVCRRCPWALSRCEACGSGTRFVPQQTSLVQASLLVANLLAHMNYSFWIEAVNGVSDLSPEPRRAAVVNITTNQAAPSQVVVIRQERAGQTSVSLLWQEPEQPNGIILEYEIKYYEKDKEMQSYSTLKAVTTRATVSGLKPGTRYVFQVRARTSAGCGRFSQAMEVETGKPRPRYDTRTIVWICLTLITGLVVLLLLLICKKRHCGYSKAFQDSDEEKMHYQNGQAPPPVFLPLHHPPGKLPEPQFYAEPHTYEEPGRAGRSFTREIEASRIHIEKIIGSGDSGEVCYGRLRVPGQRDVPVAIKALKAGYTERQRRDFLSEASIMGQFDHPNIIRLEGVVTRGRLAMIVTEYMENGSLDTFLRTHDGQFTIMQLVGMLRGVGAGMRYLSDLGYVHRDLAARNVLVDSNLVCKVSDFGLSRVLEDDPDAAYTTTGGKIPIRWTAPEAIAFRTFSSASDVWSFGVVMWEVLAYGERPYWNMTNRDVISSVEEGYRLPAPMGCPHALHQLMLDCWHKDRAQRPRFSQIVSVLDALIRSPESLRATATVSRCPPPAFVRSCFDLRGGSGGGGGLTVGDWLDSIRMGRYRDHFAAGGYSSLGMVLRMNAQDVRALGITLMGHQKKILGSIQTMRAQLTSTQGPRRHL
Particulars: at 1 µM.

For assay [8], the target named is T2, Ephrin type-A receptor 8 (Homo sapiens). The note with it: at 10 µM.
The target in assay [9] is T3, Ephrin type-B receptor 1 (Homo sapiens) (UniProt P54762).
T3 sequence (whole entry): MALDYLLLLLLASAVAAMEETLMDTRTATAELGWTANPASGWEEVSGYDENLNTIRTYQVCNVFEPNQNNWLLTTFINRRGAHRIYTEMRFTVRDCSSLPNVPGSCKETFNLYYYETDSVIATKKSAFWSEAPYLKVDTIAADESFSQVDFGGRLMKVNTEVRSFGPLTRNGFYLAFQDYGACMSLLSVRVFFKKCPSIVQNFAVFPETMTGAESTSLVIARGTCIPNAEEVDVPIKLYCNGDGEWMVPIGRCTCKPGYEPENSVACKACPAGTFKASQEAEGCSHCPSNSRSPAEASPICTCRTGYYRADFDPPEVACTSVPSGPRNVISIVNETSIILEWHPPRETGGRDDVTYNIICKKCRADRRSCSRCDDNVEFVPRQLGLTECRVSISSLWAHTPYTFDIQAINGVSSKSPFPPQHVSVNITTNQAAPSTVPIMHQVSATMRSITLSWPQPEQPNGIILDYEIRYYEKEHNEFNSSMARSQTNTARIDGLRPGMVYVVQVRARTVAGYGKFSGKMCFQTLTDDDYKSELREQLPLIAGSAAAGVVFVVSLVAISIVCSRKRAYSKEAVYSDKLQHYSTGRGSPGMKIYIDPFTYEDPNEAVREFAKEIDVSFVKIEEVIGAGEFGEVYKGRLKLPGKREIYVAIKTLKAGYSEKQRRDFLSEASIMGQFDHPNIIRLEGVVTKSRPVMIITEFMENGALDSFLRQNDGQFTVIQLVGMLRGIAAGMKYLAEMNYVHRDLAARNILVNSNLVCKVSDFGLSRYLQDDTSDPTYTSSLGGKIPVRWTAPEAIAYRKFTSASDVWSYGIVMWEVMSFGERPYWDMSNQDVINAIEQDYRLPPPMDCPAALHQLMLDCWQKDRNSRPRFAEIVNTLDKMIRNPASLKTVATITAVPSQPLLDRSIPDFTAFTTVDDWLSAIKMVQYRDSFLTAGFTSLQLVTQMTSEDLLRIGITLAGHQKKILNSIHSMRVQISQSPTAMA
The note with it: at 1 µM.

For assay [10], the target named is T3, Ephrin type-B receptor 1 (Homo sapiens). The note with it: at 10 µM.
Assay [11] concerns the target T4, Ephrin type-B receptor 3 (Homo sapiens) (UniProt P54753).
T4 sequence (whole entry): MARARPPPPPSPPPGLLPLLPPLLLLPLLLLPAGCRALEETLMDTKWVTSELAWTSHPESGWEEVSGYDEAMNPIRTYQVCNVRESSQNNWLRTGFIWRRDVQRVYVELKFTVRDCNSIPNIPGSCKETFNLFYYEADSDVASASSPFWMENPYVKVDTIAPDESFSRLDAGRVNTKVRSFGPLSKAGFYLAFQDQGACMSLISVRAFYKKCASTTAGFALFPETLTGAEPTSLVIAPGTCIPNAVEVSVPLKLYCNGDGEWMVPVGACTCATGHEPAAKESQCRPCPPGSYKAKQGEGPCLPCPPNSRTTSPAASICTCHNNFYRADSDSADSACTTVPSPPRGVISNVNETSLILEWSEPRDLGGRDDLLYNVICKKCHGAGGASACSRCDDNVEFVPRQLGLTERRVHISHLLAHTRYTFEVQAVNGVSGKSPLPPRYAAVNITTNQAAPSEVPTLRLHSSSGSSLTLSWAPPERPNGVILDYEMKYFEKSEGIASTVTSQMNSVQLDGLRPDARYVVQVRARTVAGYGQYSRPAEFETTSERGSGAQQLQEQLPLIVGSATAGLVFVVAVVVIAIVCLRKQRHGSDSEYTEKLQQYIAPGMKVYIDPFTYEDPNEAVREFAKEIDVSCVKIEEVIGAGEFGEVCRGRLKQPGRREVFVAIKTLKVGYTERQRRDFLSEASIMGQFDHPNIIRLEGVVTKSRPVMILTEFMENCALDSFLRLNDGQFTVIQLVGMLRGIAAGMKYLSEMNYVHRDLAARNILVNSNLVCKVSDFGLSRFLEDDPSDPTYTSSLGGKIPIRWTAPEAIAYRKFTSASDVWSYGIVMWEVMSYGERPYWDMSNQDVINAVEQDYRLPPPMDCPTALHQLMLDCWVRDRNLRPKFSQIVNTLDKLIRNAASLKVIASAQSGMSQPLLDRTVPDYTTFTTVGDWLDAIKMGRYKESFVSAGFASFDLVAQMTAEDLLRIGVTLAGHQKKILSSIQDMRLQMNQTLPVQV
The note with it: at 10 µM.

For assay [12], the target named is T5, Ephrin type-B receptor 4 (Homo sapiens) (UniProt P54760).
T5 sequence (whole entry): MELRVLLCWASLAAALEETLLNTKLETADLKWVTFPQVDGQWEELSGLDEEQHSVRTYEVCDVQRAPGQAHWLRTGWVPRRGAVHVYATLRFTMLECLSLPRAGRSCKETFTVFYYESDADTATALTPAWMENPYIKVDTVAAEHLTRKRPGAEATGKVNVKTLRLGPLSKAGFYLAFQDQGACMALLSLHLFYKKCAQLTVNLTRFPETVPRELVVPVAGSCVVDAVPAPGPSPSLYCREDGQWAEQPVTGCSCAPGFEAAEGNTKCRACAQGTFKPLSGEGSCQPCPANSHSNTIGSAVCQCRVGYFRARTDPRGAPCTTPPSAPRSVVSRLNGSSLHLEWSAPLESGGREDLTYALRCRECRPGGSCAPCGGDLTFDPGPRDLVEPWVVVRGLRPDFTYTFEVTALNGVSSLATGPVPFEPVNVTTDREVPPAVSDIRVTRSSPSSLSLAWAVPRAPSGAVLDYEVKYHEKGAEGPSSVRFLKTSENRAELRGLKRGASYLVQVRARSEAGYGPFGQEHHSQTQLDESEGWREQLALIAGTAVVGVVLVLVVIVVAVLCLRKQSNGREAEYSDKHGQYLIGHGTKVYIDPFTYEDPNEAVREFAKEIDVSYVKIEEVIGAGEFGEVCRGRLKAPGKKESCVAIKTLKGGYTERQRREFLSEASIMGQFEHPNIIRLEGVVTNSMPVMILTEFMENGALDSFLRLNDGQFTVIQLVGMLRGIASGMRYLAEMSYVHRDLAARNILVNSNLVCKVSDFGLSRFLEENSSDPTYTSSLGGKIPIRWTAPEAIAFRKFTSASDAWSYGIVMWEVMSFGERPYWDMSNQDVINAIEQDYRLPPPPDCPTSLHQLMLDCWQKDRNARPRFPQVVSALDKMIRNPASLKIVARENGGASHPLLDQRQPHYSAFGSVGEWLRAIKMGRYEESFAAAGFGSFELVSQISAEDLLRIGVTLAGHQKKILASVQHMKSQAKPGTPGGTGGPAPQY
The note with it: at 1 µM.

The target of assay [13] is T5, Ephrin type-B receptor 4 (Homo sapiens). Particulars: at 10 µM.
In assay [14] the target is Receptor tyrosine-protein kinase erbB-4 (Homo sapiens) (UniProt Q15303). The note with it: at 1 µM.
The target is the same in assay [15]. Particulars: at 10 µM.
The target in assay [16] is Focal adhesion kinase 1 (Homo sapiens) (UniProt Q05397). The note with it: at 1 µM.

Ephrin type-A receptor 7 (Homo sapiens), sequence (Q15375 28-998 limits assumed): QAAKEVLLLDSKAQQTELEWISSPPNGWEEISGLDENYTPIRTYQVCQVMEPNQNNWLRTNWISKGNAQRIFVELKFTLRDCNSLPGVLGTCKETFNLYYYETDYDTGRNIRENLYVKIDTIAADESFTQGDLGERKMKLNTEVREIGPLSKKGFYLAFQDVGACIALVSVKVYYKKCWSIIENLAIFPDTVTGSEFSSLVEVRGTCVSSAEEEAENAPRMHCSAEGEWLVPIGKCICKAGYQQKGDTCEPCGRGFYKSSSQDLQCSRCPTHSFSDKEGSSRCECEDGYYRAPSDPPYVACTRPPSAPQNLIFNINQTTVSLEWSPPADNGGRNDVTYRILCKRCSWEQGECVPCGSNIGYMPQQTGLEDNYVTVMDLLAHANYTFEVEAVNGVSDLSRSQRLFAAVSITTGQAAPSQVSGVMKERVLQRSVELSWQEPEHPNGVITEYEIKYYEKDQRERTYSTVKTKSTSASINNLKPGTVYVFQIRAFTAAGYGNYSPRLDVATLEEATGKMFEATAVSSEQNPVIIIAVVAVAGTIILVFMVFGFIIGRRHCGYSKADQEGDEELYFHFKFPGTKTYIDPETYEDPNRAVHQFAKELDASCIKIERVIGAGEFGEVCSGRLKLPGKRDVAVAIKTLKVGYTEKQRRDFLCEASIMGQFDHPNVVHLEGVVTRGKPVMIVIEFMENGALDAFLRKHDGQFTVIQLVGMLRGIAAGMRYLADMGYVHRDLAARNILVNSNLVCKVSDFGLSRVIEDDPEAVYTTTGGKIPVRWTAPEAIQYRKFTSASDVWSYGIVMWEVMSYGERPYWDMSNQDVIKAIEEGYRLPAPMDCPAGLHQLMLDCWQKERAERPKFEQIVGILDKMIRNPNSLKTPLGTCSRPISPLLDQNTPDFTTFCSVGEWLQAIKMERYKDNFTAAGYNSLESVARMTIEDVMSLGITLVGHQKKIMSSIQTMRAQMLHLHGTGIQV
Receptor tyrosine-protein kinase erbB-4 (Homo sapiens), sequence (Q15303 whole entry): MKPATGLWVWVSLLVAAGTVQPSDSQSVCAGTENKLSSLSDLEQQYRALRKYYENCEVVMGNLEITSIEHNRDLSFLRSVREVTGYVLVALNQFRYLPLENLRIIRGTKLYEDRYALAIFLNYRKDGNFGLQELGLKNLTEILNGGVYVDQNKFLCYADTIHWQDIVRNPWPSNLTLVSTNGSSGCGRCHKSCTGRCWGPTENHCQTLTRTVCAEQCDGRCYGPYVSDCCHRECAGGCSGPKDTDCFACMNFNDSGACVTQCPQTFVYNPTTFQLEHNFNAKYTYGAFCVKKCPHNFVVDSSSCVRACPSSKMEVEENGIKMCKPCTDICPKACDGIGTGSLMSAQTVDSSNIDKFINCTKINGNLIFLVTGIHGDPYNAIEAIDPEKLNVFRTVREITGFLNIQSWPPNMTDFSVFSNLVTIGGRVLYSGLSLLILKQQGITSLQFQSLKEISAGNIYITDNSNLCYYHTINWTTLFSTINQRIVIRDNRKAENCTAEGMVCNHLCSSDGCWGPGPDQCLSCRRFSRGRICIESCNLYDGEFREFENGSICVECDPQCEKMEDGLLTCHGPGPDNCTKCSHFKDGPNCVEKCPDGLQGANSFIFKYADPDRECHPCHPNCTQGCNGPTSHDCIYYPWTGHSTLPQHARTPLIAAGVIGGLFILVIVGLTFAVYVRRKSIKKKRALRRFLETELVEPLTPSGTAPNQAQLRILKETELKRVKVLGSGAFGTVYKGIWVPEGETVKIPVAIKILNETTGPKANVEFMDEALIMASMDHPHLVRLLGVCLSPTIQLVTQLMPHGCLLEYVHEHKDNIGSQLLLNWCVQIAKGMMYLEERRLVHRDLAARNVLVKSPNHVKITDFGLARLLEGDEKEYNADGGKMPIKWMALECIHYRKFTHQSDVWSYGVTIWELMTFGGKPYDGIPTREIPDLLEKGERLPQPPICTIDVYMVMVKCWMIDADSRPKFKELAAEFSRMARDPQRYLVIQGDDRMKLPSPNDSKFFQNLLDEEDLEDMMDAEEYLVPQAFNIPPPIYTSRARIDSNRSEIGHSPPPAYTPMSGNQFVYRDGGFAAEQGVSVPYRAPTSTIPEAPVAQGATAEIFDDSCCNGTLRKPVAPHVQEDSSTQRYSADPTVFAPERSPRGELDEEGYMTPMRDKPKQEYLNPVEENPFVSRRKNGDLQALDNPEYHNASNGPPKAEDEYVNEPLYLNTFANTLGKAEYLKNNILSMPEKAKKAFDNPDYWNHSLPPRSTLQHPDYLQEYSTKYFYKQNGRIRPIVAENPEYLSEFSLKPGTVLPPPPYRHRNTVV
Ephrin type-A receptor 5 (Homo sapiens), sequence (P54756 whole entry): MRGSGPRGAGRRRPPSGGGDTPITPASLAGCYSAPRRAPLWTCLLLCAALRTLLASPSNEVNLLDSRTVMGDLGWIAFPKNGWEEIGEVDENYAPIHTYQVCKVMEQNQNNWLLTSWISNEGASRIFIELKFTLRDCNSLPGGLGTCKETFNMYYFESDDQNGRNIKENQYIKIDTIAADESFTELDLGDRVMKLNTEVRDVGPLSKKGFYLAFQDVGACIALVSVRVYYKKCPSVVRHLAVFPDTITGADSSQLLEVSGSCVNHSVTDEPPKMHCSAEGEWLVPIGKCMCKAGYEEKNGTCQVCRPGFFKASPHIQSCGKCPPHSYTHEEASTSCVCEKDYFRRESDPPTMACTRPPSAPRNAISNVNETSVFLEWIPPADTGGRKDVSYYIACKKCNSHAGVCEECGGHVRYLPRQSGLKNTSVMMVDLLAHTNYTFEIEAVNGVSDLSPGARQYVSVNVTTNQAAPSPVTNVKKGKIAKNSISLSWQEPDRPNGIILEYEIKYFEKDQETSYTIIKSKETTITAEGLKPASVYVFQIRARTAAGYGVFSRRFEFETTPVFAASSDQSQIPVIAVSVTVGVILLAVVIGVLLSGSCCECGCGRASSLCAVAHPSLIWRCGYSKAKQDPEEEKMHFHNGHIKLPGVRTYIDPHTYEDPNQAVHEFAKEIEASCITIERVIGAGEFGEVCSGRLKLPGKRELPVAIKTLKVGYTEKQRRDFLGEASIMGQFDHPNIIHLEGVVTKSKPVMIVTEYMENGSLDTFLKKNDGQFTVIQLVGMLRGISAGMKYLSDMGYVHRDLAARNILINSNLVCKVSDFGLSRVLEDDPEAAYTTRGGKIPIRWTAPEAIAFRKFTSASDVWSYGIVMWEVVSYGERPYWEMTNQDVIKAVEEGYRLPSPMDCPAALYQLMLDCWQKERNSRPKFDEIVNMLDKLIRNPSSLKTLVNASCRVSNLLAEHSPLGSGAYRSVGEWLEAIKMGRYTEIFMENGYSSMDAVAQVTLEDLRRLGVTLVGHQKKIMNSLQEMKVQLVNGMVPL
Ephrin type-A receptor 4 (Homo sapiens), sequence (P54764 whole entry): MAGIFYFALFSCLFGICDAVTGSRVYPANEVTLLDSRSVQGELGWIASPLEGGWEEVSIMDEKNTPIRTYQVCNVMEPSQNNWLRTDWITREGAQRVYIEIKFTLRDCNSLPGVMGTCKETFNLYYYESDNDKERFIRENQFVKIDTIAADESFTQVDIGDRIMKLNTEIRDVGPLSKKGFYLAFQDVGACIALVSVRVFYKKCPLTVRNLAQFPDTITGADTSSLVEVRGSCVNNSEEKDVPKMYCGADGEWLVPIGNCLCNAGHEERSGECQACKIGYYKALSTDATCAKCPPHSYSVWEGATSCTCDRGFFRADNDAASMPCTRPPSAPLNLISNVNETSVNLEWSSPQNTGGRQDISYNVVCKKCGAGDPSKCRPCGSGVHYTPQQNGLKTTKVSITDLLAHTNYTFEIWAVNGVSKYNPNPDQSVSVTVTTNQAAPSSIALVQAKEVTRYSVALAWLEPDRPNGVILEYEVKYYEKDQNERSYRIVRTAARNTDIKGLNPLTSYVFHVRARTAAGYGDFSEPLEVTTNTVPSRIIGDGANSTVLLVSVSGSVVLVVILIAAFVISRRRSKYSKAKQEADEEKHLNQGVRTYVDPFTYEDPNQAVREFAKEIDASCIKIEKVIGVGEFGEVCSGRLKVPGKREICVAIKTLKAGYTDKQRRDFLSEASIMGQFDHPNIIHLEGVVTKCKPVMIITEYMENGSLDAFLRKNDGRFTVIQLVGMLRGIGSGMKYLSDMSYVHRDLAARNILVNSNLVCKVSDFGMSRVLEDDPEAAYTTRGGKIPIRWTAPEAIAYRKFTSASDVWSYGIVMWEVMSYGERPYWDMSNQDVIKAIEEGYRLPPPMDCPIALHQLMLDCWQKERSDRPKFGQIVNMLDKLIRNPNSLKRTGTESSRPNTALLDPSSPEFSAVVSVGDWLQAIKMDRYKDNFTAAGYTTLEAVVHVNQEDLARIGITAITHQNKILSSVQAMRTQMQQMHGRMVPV

As to `CC(C)c1nn(-c2c(Cl)cccc2Cl)c2nc(Cc3ccc(OCCO)cc3)[nH]c(=O)c12`, the residual activity stood at 85% in [1]; 121% in assay [2]; 106% in assay [3]; 106% in [4]; 97% in assay [5]; 88% in [6]. In addition, the residual activity in assay [7] stood at 94%; in [8] it was 89%; in assay [9], 90%; in assay [10] it was 84%; in assay [11], 108%; in [12] it was 86%. Also, the residual activity came to 76% in [13], 103% in assay [14], 91% in assay [15] and 109% in assay [16].

Source of the values: ChEMBL document CHEMBL2218924, “A broad activity screen in support of a chemogenomic map for kinase signalling research and drug discovery” (Biochem J, 2013).
